40 compounds from PubChem BioAssay (NCI) can be followed below.

The panel holds about 83,000 compounds, 20% with a hit somewhere; the sample as a whole holds those more often.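 Note: values are percent growth. 100 is the growth of untreated cells, values between 100 and 0 indicate rising inhibition; between -100 and 0 indicates cell death.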 Calls of active or inactive are those of the source.

In the assay the test system is RPMI-8226 leukemia. Nature of the assay: NCI-60 one-dose screen, 48 h (100 = growth as untreated, 0 = no growth, -100 = all killed). The settings on record: 10 µM unless noted. As for the experimental part: Growth inhibition of the RPMI-8226 human tumor cell line is measured as a screen for anti-cancer activity. Cells are grown in 96 well plates and exposed to the test compound for 48 hours. Compounds are tested at a single concentration, which is 10^-5 M for most compounds. The reported endpoint is percent growth (GI% or GIPRCNT), where numbers from 0 - 100% represent growth inhibition, and numbers from -100% - 0 represent cell death. For example, a value of 40 represents 60% growth inhibition. A value of 0 means no net growth occurred over the course of the experiment. A value of -40 indicates 40% of cells at the beginning of the experiment died by the end of the experiment. A value of -100 means all cells are dead at the end of the experiment.
NCI-60 Human Tumor Cell Lines Screen was performed using the standard one-dose NCI protocol, which is described in more detail at https://dtp.cancer.gov/discovery_development/nci-60/default.htm.
Compounds with GIPRCNT values below 10 were considered active. Activity score was based on GIPRCNT using the following formula: […]
Score is 0 for GIPRCNT values of 100 or above, 50 for GIPRCNT values of 0, and 100 for GIPRCNT values of -100.
Regarding `C=CCc1ccc(OC(=O)Cc2ccccc2)c(OC)c1`, the growth was 106% (inactive).
Then `CC(=O)O[C@H]1CCC2(C)C(=CCC3C2CCC2(C)/C(=N/OC(=O)c4ccc(N(CCCl)CCCl)cc4)CCC32)C1` (stereo not given in full), with 26.6% (inactive); and `CCC1([N+](=O)[O-])COP(=O)(NCc2cccnc2)OC1` (stereo not given), with 104% (inactive).
Regarding `Cc1cc(NC(=O)NCCOc2ccc(N3C(N)=NC(N)=NC3(C)C)cc2Cl)ccc1S(=O)(=O)F`, the growth is 40.5% (inactive).
As to `O=C(CCF)c1ccc(O)cc1`, the growth was 97.5% (inactive).
Then `CC1(C)N=C(N)N=C(N)N1c1ccc(OCCCCOc2ccc(S(=O)(=O)F)cc2)c(Cl)c1`, with 7.96% (active).
Then `C#CC1(O)CCC2(C)C(CCC3C4CCC(=O)C4(C)CCC32)C1` (stereo not given), with 83.7% (inactive); and `COc1cc(NCCCCCN=C(N)N)c2ncccc2c1`, with 58.2% (inactive).
Then `C/C(=C\C(=O)O[C@H]1[C@@H]2[C@H](C)CC[C@H]2[C@]2(C)O[C@@]1(C1CCCCC1)C[C@H]2OC(=O)CO)c1ccccc1`, with -28.7% (active); and `O=C(/C=C/c1ccccc1)N[C@@H](CO)Cc1cnc[nH]1`, with 98% (inactive).
With `O=[N+]([O-])c1cc([N+](=O)[O-])c(Cl)c(Cl)c1Cl`, the growth is 12.8% (inactive).
Then `CCOC(=O)c1cnc(SCc2ccc(Cl)c(Cl)c2)nc1N1CC1`, with 59.7% (inactive); and `O=[N+]([O-])c1ccc(/C=C/C=C/c2ccc(S(=O)(=O)F)cc2)c(Cl)c1`, with 93.4% (inactive); and `CN=C(NN)NN`, with 91.6% (inactive).
As for `CCCCCN(CCCCC)CC(O)c1ccc(C)c(Cl)c1` (stereo not given), the figure is 91.8% (inactive); as for `O=[N+]([O-])c1ccccc1N1CCNCC1`, 118% (inactive).
For `CC(N)Cc1ccc(O)cc1` (stereo not given), the growth is 98.3% (inactive).
Consider `O=C1NC(=O)C(Cc2ccccc2)(Cc2ccccc2)C(=O)N1`, for which the growth was 96.4% (inactive).
As for `Nc1cccc2c1Oc1ccccc1O2`, the figure is 95.9% (inactive); as for `Cc1ccc(C[As+](c2ccccc2)(c2ccccc2)c2ccccc2)cc1`, -8.65% (active); as for `C=CCC1(CC)C(=O)NC(=S)NC1=O`, 103% (inactive).
Take `CCCCCCCC(=O)OCC/C=C/C1OC1C1OC(=O)/C=C\C=C\c2nc(oc2C)/C=C(/C)CCC2OC2C1OC(=O)NC(C)=O` (stereo not given): the growth is -55.7% (active).
As for `O=C(O)c1cccc(CCl)c1`, the growth is 105% (inactive).
Then `COc1c(O)c2c3c(c1OC)-c1ccccc1CC3N(C)CC2` (stereo not given), with 102% (inactive).
With `C[C@]12CC[C@@H]3C4=C(CC[C@H]3[C@@H]1CC[C@@H]2O)CC(=O)CC4`, the growth was 91.8% (inactive).
Turning to `Nc1c(Br)cc([N+](=O)[O-])cc1[N+](=O)[O-]`, the growth was 105% (inactive).
Turning to `COc1cc(C2(C#N)CCN(C)CC2)cc(OC)c1OC`, the growth was 106% (inactive).
For the compound `CNC(=O)Oc1cc(C(C)C)ccc1Sc1ccc(C(C)C)cc1OC(=O)NC`, the growth was 51.2% (inactive).
`CO[C@@H]([CH2][Hg][S]C#N)[C@@H]([CH2][Hg][S]C#N)OC`: the growth is 94.6% (inactive).
Then `COc1cc(/C=C\c2cc(OC)c(OC)c(OC)c2)cc(N/C=C\C(=O)c2ccc(OC(F)(F)F)cc2)c1OC`, with 11.8% (inactive).
Turning to `O=S(=O)(O)c1ccc(-c2ccc([As](=O)(O)O)cc2)cc1`, the growth was 102% (inactive).
With `O=C1NC(=S)NC(=O)C1=Cc1ccccc1`, the growth is 130% (inactive).
Then `Oc1ccc2c3c1O[C@H]1c4[nH]c5ccccc5c4C[C@@]4(O)C(C2)N(CC2CC2)CC[C@]314`, with 93.1% (inactive); and `C[As](=O)(O)c1ccc(C(=O)O)cc1`, with 101% (inactive).
As for `COC(C)(C)CCC[C@H](C)C/C=C/C(C)=C/C(=O)OC(C)C`, the figure is 62.9% (inactive); as for `CNC(=O)Oc1ccccc1-c1ccccc1`, 99.4% (inactive).
As for `O=C1NC(=O)C(O)(C2(O)C(=O)NC(=O)NC2=O)C(=O)N1`, the figure is 75.6% (inactive); as for `c1ccc(CCN2CCCCC2Cc2ccccc2)cc1` (stereo not given), 107% (inactive); as for `C/C(=C\c1cc(C(F)(F)F)n(-c2ccc(N)cc2)n1)[C@@H]1C[C@@H]2O[C@]2(C)CCC[C@H](C)[C@H](O)[C@@H](C)C(=O)C(C)(C)[C@@H](O)CC(=O)O1`, 3.83% (active).
Consider `Cc1ccccc1O`, for which the growth is 108% (inactive).
